Sfp PPTase inh: Sfp phosphopantetheinyl transferase inhibition | Q9F4F7 | Biochemical Sfp PPTase activity, qHTS | Potency, µM, actives largely listed as inhibitors | 310,000 compounds, 3.5% hits | AID 1490;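 note: the enzyme is Sfp with the accession as filed and its product quenches rhodamine fluorescence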
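Sfp 15 nM + cpd, 15 min RT; start w/ rhodamine-CoA 5 uM, BHQ-2-YbbR 12.5 uM (final); 50 mM Hepes pH 7.6, 10 mM MgCl2, 0.01% NP-40, 0.01% BSA; read 525/598 nm at 0 and 30 min.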
HP1b chromo inh: inhibitors of HP1-beta chromodomain binding to methylated histone tails | P83916 | AlphaScreen HP1-beta / biotin-H3K9me3 peptide binding | Potency, µM (top dose mostly 114 µM), hits mostly inhibitors | 390,000 compounds, 0.56% hits; note: nearly all actives have a fitted effect of over 70% in size
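AlphaScreen: HP1-beta (50 nM) preformed 30 min with biotin-H3(1-18)K9me3 peptide (50 nM) in PBS pH 7.4, 0.01% Tween-20. Compound added for 30 min at RT, then streptavidin donor/nickel chelate acceptor beads (10 ug/mL) for 30 min.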
JMJD2A Tudor: inhibitors of human JMJD2A Tudor domain. AID 504339. 390,000 compounds, 4.4% hits. O75164. AlphaScreen JMJD2A-Tudor / H3K4me3 peptide binding. Potency, µM (series often up to 114 µM), hits mostly inhibitors; note: nearly all actives have a fitted effect of over 50% in size
G9a inh: G9a (human) methyltransferase inhibition. Q96KQ7. G9a H3K9 monomethylation, AlphaScreen, 2 h. Potency, µM (top dose mostly 102 µM), hits mostly inhibitors. 350,000 compounds, 8.8% hits. AID 504332; note: nearly all actives have a fitted effect of over 75% in size
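Signal arises when biotinylated H3K9 peptide, once monomethylated, bridges streptavidin donor and antibody-captured acceptor beads. Enzyme at 20 nM was preincubated 15 min with test compounds; peptide 500 nM and SAM 20 uM then reacted for 2 h.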
BAZ2B inh: BAZ2B (human) inhibition. Potency, µM (highest dose often 114 µM), actives largely listed as inhibitors. 360,000 compounds, 4.4% hits. AID 504333. AlphaScreen BAZ2B-H3K14Ac peptide displacement. Q9UIF8; note: nearly all actives have a fitted effect of over 60% in size
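AlphaScreen displacement: compounds (up to 110uM) incubated 30 min at room temperature with a preformed 50 nM BAZ2B/50 nM biotinylated H3K14Ac peptide complex in PBS pH 7.4 with Tween-20. Donor and acceptor beads at 10 ug/mL final added, 20 min light-protected before reading.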
L3MBTL1 inh: L3MBTL1 (human) inhibition; 230,000 compounds, 0.66% hits; AlphaScreen L3MBTL1–H3K9me1 peptide binding; AID 485360; Q9Y468; Potency, µM (top dose mostly 57.1 µM), hits mostly inhibitors; note: nearly all actives have a fitted effect of over 60% in size
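L3MBTL1 50 nM + b-AHA-H3(1-15)K9me1 75 nM, 30 min RT; compound added, 30 min RT; streptavidin donor/Ni-chelate acceptor beads 10 ug/mL each final, 30 min RT dark; AlphaScreen read.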
Hits are given with their value; n = inactive; u = inconclusive; x = no result given; [ ] = dose if it differs, or a comment. Compounds with a hit are over-represented: about 12% of the library has one in this group of screens. Calls come from the whole dose curve; as a rule, active = well fitted curve in the direction sought with a large enough effect; inconclusive = small, poorly fitted or top-dose-only effect, or another doubt; inactive = no such curve, though single readings can be large; an effect the other way counts as inactive or inconclusive.

SMILES	Sfp PPTase inh	HP1b chromo inh	JMJD2A Tudor	G9a inh	BAZ2B inh	L3MBTL1 inh
CN(Cc1ccc(-n2cccn2)cc1)C(=O)c1cnn2c1NC(c1ccco1)CC2C(F)(F)F (stereo not given)	20µM	n	n	u	n	n
O=C(O)c1cccc(N2C(=O)c3cc([N+](=O)[O-])cc4cc([N+](=O)[O-])cc(c34)C2=O)c1	n	u	50µM	x	56µM	32µM
CC(=O)Nc1ccc(/C=N/Nc2nncc3ccccc23)cc1	89µM	n	n	n[0.501 µM]	n	x
Cc1ccccc1Nc1nc(=O)c2cc([N+](=O)[O-])ccc2s1	u	n	n	35µM	n	n
O=C(CSc1n[nH]c(-c2ccccn2)n1)Nc1ccccc1F	u	n	2.5µM	n	4.5µM	x
Cc1cc(C)cc(OCC(=O)NNC(=S)NC(=O)C2CC2)c1	n	n	n	20µM	n	x
CCOCCCNC(=O)C(c1ccccc1)N(Cc1cccs1)C(=O)c1ccc(NC(C)=O)cc1 (stereo not given)	x	n	n	n	n	x
CC(=O)NS(=O)(=O)c1ccc(NC(=O)CCC(=O)Oc2ccc(C)cc2)cc1	n	n	n	n	n	x
O=S(=O)(c1ccc(NC(=S)NN=C(Cc2ccccc2)Cc2ccccc2)cc1)N1CCOCC1	u	n	n[11.4 µM]	x	50µM	n
Nc1ccn([C@@H]2O[C@H](CO)[C@H](O)C2(F)F)c(=O)n1	n	x	x	n[12.7 µM]	x	x
COc1ccccc1CCNC(=O)C1CCN(c2nnc(-n3cccc3CNc3ccc(C)cc3)s2)CC1	x	n	n	n	n	x
O=C(Oc1ccc(F)cc1)c1cccnc1	n	n	n	n	n	x
NC(N)=NCCN1CCCCCCC1	n	x	x	n[2.33 µM]	x	x
Cc1cc2c(cc(C(=O)N3CCC(C(=O)N4CCCC4)CC3)n2Cc2c(F)cccc2Cl)o1	50.1µM	n	56.2µM	50.1µM	u	x
Cc1c(CNCCc2ccc(S(N)(=O)=O)cc2)c(C(=O)O)c(C)n1Cc1ccc(Cl)cc1	x	n	n	n	n	x
N#CCCN(C(=O)COC(=O)CCc1ccccc1)c1ccccc1	n	n	n	n	n	x
O=S1(=O)N=C(Nc2ccc(O)cc2)c2ccccc21	n	n	n	n	n	n
COc1cc(C(c2c(C)[nH][nH]c2=O)c2c(C)[nH][nH]c2=O)ccc1OS(=O)(=O)c1ccccc1	n	n	n	22µM	n	x
COc1cc(O)c(C)c(O)c1	n	x	x	x	x	x
Cc1ccccc1NC(=O)c1c(C)oc2ccc(O)c(CN3CCN(C)CC3)c12	x	n	n	n	n	x
NC(=O)c1sc2nc(-c3ccccc3)ccc2c1N	n	n	n	x	n	n
O=C1c2oc3ccc(F)cc3c(=O)c2C(c2ccncc2)N1CCN1CCOCC1 (stereo not given)	n	x	x	50.1µM	n	n
Cc1cc(C)c[n+](CC(=O)c2ccc(-c3ccccc3)cc2)c1	n	n	n	50µM	n	n
NCCc1nc2cccnc2n1-c1ccccc1	x	n	n	n	n	x
Nc1c2c(nc3ccccc13)CCC2	n	n	n	n	n	n
SMILES	Sfp PPTase inh	HP1b chromo inh	JMJD2A Tudor	G9a inh	BAZ2B inh	L3MBTL1 inh
Cc1nn(-c2ccccc2)c(N)c1N=Nc1cccc(S(=O)(=O)N2CCOCC2)c1	n	u	u	u	28.2µM	n
O=[N+]([O-])c1ccccc1Nc1nc(-c2cccnc2)cs1	n	u	35.5µM	u	14.1µM	u
Cc1ccc(OCCOCCN(C)C)c(Cl)c1	n	u	40µM	8.9µM	79µM	n
COc1ccc(OC)c2c(C)cc(N3CCN(C(=O)c4ccc(C)cc4)CC3)nc12	n	n	u	u	50.1µM	n
CN1CCCN(C2C3CC4CC(C3)CC2C4)CC1 (stereo not given)	79µM	u	1µM	10µM	u	n
CCCOc1ccc(C(=O)Nc2cc(-c3nc4cc(C)cc(C)c4o3)ccc2C)cc1	x	n	n	n	n	x
O=[N+]([O-])c1nn(-c2cccc(Cl)c2)n(O)c1=NCc1cccnc1	n	n	u	7.94µM	u	n
COc1ccc(C(=O)Nc2ccc(S(=O)(=O)N3CCCCC3)cc2)cc1OC	n	u	79µM	n	n	n[11.4 µM]
CCOC(=O)c1c(NC(=O)CSc2nnc(-c3ccccc3C)n2C)sc(C(C)=O)c1C	n	n	n	u	50µM	x
Cc1cc(S(=O)(=O)Nc2ccc3[nH]c(=O)sc3c2)ccc1F	x	n	n	n	n	x
N#Cc1ccccc1Cn1c(=O)n(-c2cccc(C(F)(F)F)c2)c(=O)c2sccc21	x	n	n	n	n	x
CC(=O)N1CCCc2cc(S(=O)(=O)NCc3ccc(OC(C)C)cc3)ccc21	x	n	n	n	n	x
O=C(NCC1CCCO1)/C(=C\c1ccccc1)NC(=O)c1ccccc1 (stereo not given)	n	n	n	x	n	n
CC(C)C(N)C(=O)O (stereo not given)	u	x	x	n	x	x
COc1ccc(CC(=O)N2CCN(C(=O)Cc3ccc(OC)cc3)CC2)cc1	n	n	u	n	n	n
Cc1cc(C)c(S(=O)(=O)/N=C2\C=C(NS(=O)(=O)c3ccccc3)C(=O)c3ccccc32)c(C)c1	n	u	12.6µM	6.31µM	5.62µM	x
COc1ccc(CCNC(=O)c2nc(SCc3ccccc3F)ncc2Cl)cc1OC	x	n	n	n	n	x
Cc1noc(C)c1C(=O)N1CCC2(CCN(Cc3ccncc3)CC2)CC1	n	x	x	n[12.7 µM]	x	x
CCN(CC)c1ccc(C(=C2C=CC(=[N+](CC)CC)C=C2)c2ccc(N(CC)CC)cc2)cc1	x	2.82µM	1.26µM	x	x	x
S=c1[nH]nc(-c2ccc(Cl)cc2)n1-c1cccnc1	n	n	8.9µM	10µM	n	n
O=[N+]([O-])c1ccccc1-c1ccc(C(=S)N2CCN(c3ccccc3)CC2)o1	18µM	u	22µM	x	8.9µM	n
O=c1cc(CSc2nnc(Nc3ccccc3F)s2)nc2sccn12	n	n	n	u	n	n
O=C(Cc1ccccc1)N/N=C/c1ccc(OC(=O)/C=C\c2ccco2)cc1	n	n	n	u	n	n[11.4 µM]
O=C(Cn1c(-c2cccs2)cc2cc(Cl)ccc21)N1CCN(c2ccccc2)CC1	x	n	n	n	n	x
